± gives the standard deviation of the averaged measurements.
Tested on: FaDu
Test: mitochondrial oxygen consumption rate normalised to cell number, Z score vs plate DMSO wells; higher = higher oxygen consumption (negative = OCR reduction)
Settings: treatment time 24 h, assay medium: 5 mM glucose, 5 mM pyruvate, 4 mM glutamine
Description: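 Secondary screen: FaDu cells were incubated 24 h with the top 130 primary hits at 0.08, 0.4, 2 or 10 uM. Mitochondrial-specific OCR (basal minus antimycin A) was measured on a Seahorse XF96 in medium with 5 mM glucose, 5 mM pyruvate and 4 mM glutamine and normalised to Hoechst cell number. OCR score = (OCR - mean of plate DMSO wells) / SD of plate DMSO wells. Three repeats.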
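Also: compound exposure in DMEM (4 mM L-glutamine, 5 mM glucose), antimycin A injected at 2 µM after the basal reading and its residual OCR subtracted from basal.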

| Compound | mitochondrial oxygen consumption rate normalised (0.08 µM) | mitochondrial oxygen consumption rate normalised (0.4 µM) | mitochondrial oxygen consumption rate normalised (10 µM) | mitochondrial oxygen consumption rate normalised (2 µM) |
| --- | --- | --- | --- | --- |
| CC[C@@]1(O)C(=O)OCc2c1cc1n(c2=O)Cc2cc3c(CN(C)C)c(O)ccc3nc2-1 [Topotecan] | -0.916 ± 1.4 | 0.308 ± 0.26 | 0.664 ± 1.4 |  |
| CC[C@@]1(O)C(=O)OCc2c1cc1n(c2=O)Cc2cc3c(CN(C)C)c(O)ccc3nc2-1 |  |  |  | -1.46 ± 1.6 |
| COc1cc([C@@H]2c3cc4c(cc3[C@@H](O[C@@H]3O[C@@H]5CO[C@@H](c6cccs6)O[C@H]5[C@H](O)[C@H]3O)[C@H]3COC(=O)[C@H]23)OCO4)cc(OC)c1O |  |  |  | -7.82 ± 1.4 |
| CCc1c2c(nc3ccc(OC(=O)N4CCC(N5CCCCC5)CC4)cc13)-c1cc3c(c(=O)n1C2)COC(=O)[C@]3(O)CC | 0.871 ± 0.77 | 1.67 ± 1.4 | -4.72 ± 1 | 1.27 ± 0.31 |
| Oc1c(Br)cc(Br)c2cccnc12 | 0.816 ± 1.4 | 1.29 ± 1 | -3.74 ± 2 | -0.243 ± 2.5 |
| CN(C)C(=O)C(CCN1CCC(O)(c2ccc(Cl)cc2)CC1)(c1ccccc1)c1ccccc1 | 0.831 ± 1.1 | 0.616 ± 1.4 | -0.932 ± 1.7 | 0.593 ± 1.7 |
| COc1cccc2c1C(=O)c1c(O)c3c(c(O)c1C2=O)C[C@@](O)(C(C)=O)C[C@@H]3O[C@H]1C[C@H](N)[C@H](O)[C@H](C)O1 | 1.45 ± 1.5 | -2.21 ± 0.4 |  | -6.3 ± 0.54 |
| CCN(CC)C(=O)c1cccnc1 | 0.606 ± 0.97 | -0.942 ± 0.098 | -1.48 ± 0.69 | -1.02 ± 1.1 |
| N=C(N)c1ccc(OCCCCCOc2ccc(C(=N)N)cc2)cc1 | 0.754 ± 1.1 | -0.0335 ± 0.92 | -6.65 ± 1.6 | -2.03 ± 2.2 |
| CCc1cc(Cl)c(OC)c(C(=O)NC[C@@H]2CCCN2CC)c1O | 0.346 ± 0.99 | 1.18 ± 0.45 | 0.556 ± 2.2 | 0.712 ± 2.1 |
| CCCCCCCCCCCCC[N+](C)(C)Cc1ccccc1 | -1.59 ± 1.3 | -3.65 ± 1.3 |  | -11.5 ± 0.21 |
| C#C[C@]1(O)CC[C@H]2[C@@H]3CCC4=CC(=O)CC[C@@H]4[C@H]3CC[C@@]21CC | 0.538 ± 0.4 | 1.49 ± 0.65 | 1.62 ± 1.1 | 1.15 ± 0.96 |
| CC(=O)O[C@H]1C[C@@]2(C)[C@@H](C[C@@H](O)[C@H]3[C@@]4(C)CC[C@@H](O)[C@@H](C)[C@@H]4CC[C@@]32C)/C1=C(\CCC=C(C)C)C(=O)O | 0.246 ± 2.1 | -0.851 ± 1.9 | -0.138 ± 1.1 | 0.0549 ± 0.78 |
| COc1cc(NS(C)(=O)=O)ccc1Nc1c2ccccc2nc2ccccc12 | -0.738 ± 1.7 | 1.51 ± 1.1 | -5.19 ± 1.7 | -1.58 ± 0.81 |
| CC(=O)[C@H]1CC[C@H]2[C@@H]3CCC4=CC(=O)CC[C@]4(C)[C@H]3CC[C@]12C | -0.339 ± 1.3 | 0.321 ± 0.92 | -1.18 ± 0.26 | -0.631 ± 1.3 |
| Cc1cc(=O)[nH]c(=S)[nH]1 | -1.18 ± 0.93 | -0.337 ± 0.83 | 0.503 ± 0.66 | -1.08 ± 0.99 |
| CCCCCCCCCc1ccc(OCCOCCOCCOCCOCCOCCOCCOCCOCCO)cc1 | 0.0515 ± 1 | 0.101 ± 0.62 | -7.69 ± 0.55 | -3.38 ± 0.78 |
| C[C@@H]1O[C@@H](OC[C@H]2O[C@@H](Oc3c(-c4ccc(O)c(O)c4)oc4cc(O)cc(O)c4c3=O)[C@H](O)[C@@H](O)[C@@H]2O)[C@H](O)[C@H](O)[C@H]1O | 0.0147 ± 1.7 | 1.67 ± 0.68 | 1.74 ± 2.4 | -0.481 ± 2.6 |
| CCCCCCc1ccc(O)cc1O.Nc1c2ccccc2nc2ccccc12 | -0.393 ± 1.3 | -0.59 ± 2.2 | -6.38 ± 0.68 | -2.14 ± 1.1 |
| O=C(O[C@H]1CN2CCC1CC2)N1CCc2ccccc2[C@@H]1c1ccccc1 | 1.08 ± 2.1 | 0.729 ± 0.44 | -0.974 ± 1.9 | 0.566 ± 1.2 |
| CCCCC(CC)CN1CN(CC(CC)CCCC)CC(C)(N)C1 (stereo unspecified) | 1.53 ± 1.5 | 0.568 ± 0.56 | -5.24 ± 1.7 | 0.773 ± 1.7 |
| Oc1c(Cl)cc(Cl)c(Cl)c1Cc1c(O)c(Cl)cc(Cl)c1Cl | -0.831 ± 1.9 | 1.92 ± 0.93 | -13.3 ± 0.45 | -2.48 ± 0.61 |
| CO[C@H](C(=O)[C@@H](O)[C@@H](C)O)[C@@H]1Cc2cc3cc(O[C@H]4C[C@@H](O[C@@H]5C[C@@H](O)[C@H](O)[C@@H](C)O5)[C@H](O)[C@@H](C)O4)c(C)c(O)c3c(O)c2C(=O)[C@H]1O[C@H]1C[C@@H](O[C@@H]2C[C@@H](O)[C@@H](O[C@@H]3C[C@](C)(O)[C@H](O)[C@@H](C)O3)[C@@H](C)O2)[C@H](O)[C@@H](C)O1 | -4.64 ± 1.4 | -7.12 ± 0.33 | -8.14 ± 0.52 | -7.79 ± 0.54 |

| Compound | mitochondrial oxygen consumption rate normalised (0.08 µM) | mitochondrial oxygen consumption rate normalised (0.4 µM) | mitochondrial oxygen consumption rate normalised (10 µM) | mitochondrial oxygen consumption rate normalised (2 µM) |
| --- | --- | --- | --- | --- |
| Nc1nc2[nH]cnc2c(=S)[nH]1 | -1.04 ± 1.9 | -0.865 ± 0.14 | -5.01 ± 1.4 | -5.57 ± 0.33 |
| O=c1cc[nH]c(=S)[nH]1 | -0.646 ± 1.9 | 1.11 ± 0.98 | 0.14 ± 2.1 | -0.279 ± 2.5 |
| CC(C)NCC(O)COc1ccc(CC(N)=O)cc1 (stereo unspecified) | 0.23 ± 1.7 | 0.806 ± 0.77 | -0.73 ± 1.5 | 0.178 ± 1 |
| CCCCC(CC)CN=C(N)N=C(N)NCCCCCCNC(N)=NC(N)=NCC(CC)CCCC (stereo unspecified) | -1.69 ± 0.36 | 1.12 ± 0.29 | -10.4 ± 0.54 | -0.611 ± 2 |
| Cc1ccc2c(Br)cc(Br)c(OC(=O)c3ccccc3)c2n1 | 1.43 ± 0.79 | 0.324 ± 0.71 | -4.73 ± 1.5 | -3.89 ± 1.2 |
| C[C@]12CC[C@@H]3c4ccc(O)cc4CC[C@H]3[C@@H]1CC[C@@H]2OC(=O)CCC1CCCC1 | 0.0173 ± 1.4 | 0.582 ± 0.51 | -0.125 ± 1.5 | 0.375 ± 0.83 |
| CCC(C)n1ncn(-c2ccc(N3CCN(c4ccc(OCC5COC(Cn6cncn6)(c6ccc(Cl)cc6Cl)O5)cc4)CC3)cc2)c1=O (stereo unspecified) | 0.265 ± 1.4 | 1.4 ± 0.68 | -4.35 ± 1.6 | -0.554 ± 1.1 |
| COc1cc(O)c(C(=O)c2ccccc2)cc1S(=O)(=O)O | 0.104 ± 1.6 | 1.17 ± 0.81 | -1.77 ± 1 | -0.346 ± 2.5 |
| S=c1[nH]cnc2nc[nH]c12 | 0.147 ± 1.5 | 0.888 ± 1.4 | -2.54 ± 0.98 | -2.8 ± 1.2 |
| CO[C@@]12[C@H](COC(N)=O)C3=C(C(=O)C(C)=C(N)C3=O)N1C[C@@H]1N[C@@H]12 | -0.603 ± 0.39 | 1.96 ± 0.85 | -3.99 ± 1.3 | -1.73 ± 1.2 |
| N=C(N)NC(=N)NCCc1ccccc1 | 0.684 ± 1.6 | 0.605 ± 0.9 | -5.11 ± 1.6 | -0.479 ± 0.84 |
| CCN(CC)CCCC(C)Nc1ccnc2cc(Cl)ccc12 (stereo unspecified) | 0.223 ± 1.1 | 1.56 ± 0.35 | 0.482 ± 1.1 | -0.792 ± 0.8 |
| Cc1cc(C(C)(C)CC(C)(C)C)ccc1OCCOCC[N+](C)(C)Cc1ccccc1 | -1.05 ± 0.63 | 0.588 ± 0.44 | -12.6 ± 0.23 | -5.29 ± 1.2 |
| CC(COc1ccccc1)NC(C)C(O)c1ccc(O)cc1 (stereo unspecified) | 0.276 ± 1.4 | 1.57 ± 0.3 | 0.099 ± 1 | 0.21 ± 1.1 |
| Clc1ccc(COC(Cn2ccnc2)c2ccc(Cl)cc2Cl)cc1 (stereo unspecified) | 0.524 ± 0.89 | 0.994 ± 1.6 | -4.62 ± 1.4 | 0.111 ± 1.5 |
| CCCCCCCCNC(C)C(O)c1ccc(SC(C)C)cc1 (stereo unspecified) | 0.0353 ± 1.1 | -0.376 ± 0.59 | -7.88 ± 0.64 | 0.293 ± 1.8 |
| Cc1cc(/C=C/c2ccc3cc(N(C)C)ccc3[n+]2C)c(C)n1-c1ccccc1 | -1.73 ± 1 | -11.7 ± 0.64 | < -13.8 | -13.47 ± 0.04 |
| CNC(=O)c1cc(Oc2ccc(NC(=O)Nc3ccc(Cl)c(C(F)(F)F)c3)cc2)ccn1 | -1.33 ± 0.69 | -0.411 ± 0.42 | -12.1 ± 0.9 | -1.86 ± 0.2 |
| O=C(O)c1cc(/N=N/c2ccc(O)c(C(=O)O)c2)ccc1O | 0.0704 ± 1.6 | 0.359 ± 0.82 | -0.951 ± 2.1 | -0.373 ± 1.2 |
| C[n+]1c2cc(N)ccc2cc2ccc(N)cc21 | 0.662 ± 0.73 | -1.94 ± 0.8 | -12.3 ± 0.21 | -5.7 ± 0.82 |
| CC(=O)Oc1ccccc1C(=O)Nc1ncc([N+](=O)[O-])s1 | 0.233 ± 1.2 | 1.38 ± 0.59 | 1.49 ± 1.2 | 1.82 ± 0.7 |
| Nc1ccc2cc3ccc(N)cc3nc2c1 | 0.988 ± 0.79 | 1.43 ± 0.73 | -6.68 ± 1.4 | -2.56 ± 1.5 |

— the supplement of paper PMC4962491
